High-throughput results (PubChem)
HCMV antiviral – inhibitors of human cytomegalovirus; 4.5% of 410,000 active; activity change, negative = inhibition, % at 57.5 µM; HFF cells, HCMV-luciferase reporter, 72 h; hits give low values; AID 1259415; in the data active = activity change below about -60%; inconclusive = no clear call, values can overlap the other calls; inactive = above about -39%; note: % is set by controls: 0 for no effect and ±100 for the full control effect
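Cell-based, HFFs, 1000 cells/well, 16 h 37C; cpds in DMSO + HCMV-luc, MOI 1 PFU/cell; 72 h 37C; OneGlo luminescence after 5 min RT; norm. to buffer vs Salinomycin 10uM.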
Shiga inhibitor – inhibitors of Shiga toxin in Vero cells | Vero cells, Shiga toxin protein synthesis inhibition reporter | inhibition, % at 38.7 µM | 9.2% of 290,000 active; in the data active = inhibition mostly above about 28%, no sharp cut-off; inactive = mostly below about 43%; note: 0% is about no effect
Pf growth 48h – inhibits P. falciparum growth in the first generation, 48 h. P. falciparum luciferase growth in erythrocytes, 48 h. 5.9% of 310,000 active. Potency, µM (highest dose often 28.7 µM), for the others: at the top dose activity change, negative = inhibition, actives largely listed as inhibitors; note: potency is the fitted concentration of half-maximal effect; % is set by controls: 0 for no effect and ±100 for the full control effect
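Firefly luciferase activity from engineered P. falciparum reports growth; inhibitors lower the luminescent signal. Cultures contained 2% hematocrit erythrocytes at 0.1% final parasitemia.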
Pf growth 96h – P. falciparum growth inhibition at 96 hours. Potency, µM (highest dose often 28.7 µM), without a hit: at the highest dose activity change, negative = inhibition, hits mostly inhibitors. P. falciparum luciferase reporter growth, 96 h. 6.9% of 320,000 active. AID 504834; note: potency is the fitted concentration of half-maximal effect; % is set by controls: 0 for no effect and ±100 for the full control effect
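Compounds incubated with erythrocytes infected by luciferase-expressing P. falciparum (2% hematocrit, 0.05% parasitemia final) for 96 hours, 37 C in 5% CO2. Growth inhibition scored as decreased luciferase luminescence.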
HCV inh – inhibitors of hepatitis C virus infection. Potency, µM (highest dose often 41.8 µM), for the others: at the top dose activity change, negative = inhibition, actives largely listed as inhibitors. 3.4% of 340,000 active. Huh7.5.1 HCVcc-Cre infection, luciferase reporter, 44 h; note: potency is the fitted concentration of half-maximal effect; % is set by controls: 0 for no effect and ±100 for the full control effect
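Cells (1,000/well) were plated 4 h before compound, then infected with HCVcc-Cre virus (~0.5 moi). After 44 h further culture, infection was read as luciferase luminescence following a 15 min substrate incubation at room temperature.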
Cycloheximide cs – counter-screen hit for Shiga toxin inhibitors, cycloheximide; cell reporter, cycloheximide protein synthesis inhibition counterscreen; max response, %; 12% of 300,000 active; AID 2314; in the data active = max response mostly above about 13%, no sharp cut-off; inactive = mostly below about 14%; note: read at 38.3 µM for the half of the compounds with a filed dose; 0% is about no effect
Starred values were filed as active, the others as inactive; ? = inconclusive; nt = not tested or not shown; + = active, no number; [ ] = another dose, or the depositor's remark. Shown are actives, neighbours in structure and some others; about 21% of the full set was active somewhere. Unless noted, calls come from the whole dose curve; as a rule, active = well fitted inhibition curve with a large enough effect; inconclusive = small, poorly fitted or top-dose-only effect, or another doubt; inactive = no such curve, though single readings can be large or run the other way.

SMILES	HCMV antiviral	Shiga inhibitor	Pf growth 48h	Pf growth 96h	HCV inh	Cycloheximide cs
S=C(N/N=C/c1cccc2ccccc12)Nc1cccc(Cl)c1	-21	15	?	2.9µM*	-27%	17
COc1ccc(C)cc1NC(=O)COC(=O)c1ccc2c(c1)OCCO2	-14	nt	-10%	0%	-10%	nt
CSc1nnc(Cc2sc(-c3ccccc3)nc2-c2ccccc2)o1	10	-12	nt	0%	?	11
O=C(/C=C/c1ccco1)Nc1ccc2c(c1)OCO2	?	113*	412%	372%	-8%	38*
CC(=O)Nc1ccc(NC(=O)C/C(C)=N/NC(N)=S)cc1	-3	23	?	1.9µM*	0%	-2
Cc1nc(-c2c(C(F)(F)F)noc2-c2ccc(O)cc2O)cs1	-90*	-10	31%	?	?	-2
COc1cccc(Cn2c(Oc3cc(C)cc(C)c3)nc3c2c(=O)n(C)c(=O)n3C)c1	10	nt	nt	nt	nt	nt
CSc1ccc(CNC(=O)c2cc3cc(S(=O)(=O)N4CCCCC4)ccc3n2C)cc1	-31	nt	nt	nt	nt	nt
O=C(Nc1ccc(NC(=S)NC(=O)c2cccs2)cc1)c1ccco1	-87*	18	?	12%	-23%	-2
CC(C)N(c1ccccc1)c1ccc(NC(=O)CCl)cc1	-61*	-7	10µM*	10µM*	?	0
O=C(OCc1nnc(-c2ccc([N+](=O)[O-])cc2)o1)C1CCN(C(=O)c2ccc(F)cc2)CC1	0	nt	-26%	?	0%	nt
Cc1cccc(OCCCC(=O)Nc2ccc(N(C)C)cc2)c1	40	122*	240%	-17%	-5%	84*
Cc1nn2c(C)c(C(=O)NC(C)c3ccccc3)cnc2c1-c1ccc(F)cc1 (stereo unspecified)	-20	nt	nt	nt	nt	nt
Cc1ccc(-n2cc(C(=O)Oc3ccc(F)cc3)c3ccccc3c2=O)cc1	-27	nt	nt	nt	nt	nt
CCCN1CCC(=NNc2ccc(C(=O)O)cc2)CC1	2	40*	113%	61%	-20%	30*
Cc1ccc(NC(=O)/C=C/c2ccc([N+](=O)[O-])s2)cc1	-96*	+	?	?	?	26*
C/C(=N\NC(=O)c1ccn(C)n1)c1ccc(NC(=O)C2CCC2)cc1	21	56*	13%	3%	3%	27*
O=C(NCCc1ccc(Cl)cc1)c1nnc(Cc2ccc(Cl)cc2)o1	-8	-9	14%	10%	-4%[8.37 µM]	-5
Fc1ccc(NCc2cn3ccccc3n2)cc1	78	77*	20%	53%	-1%	53*
C[C@]12CCC3C(CC[C@H]4CCCC[C@]34C)C1CC[C@@]2(O)CNCCO (stereo partly specified)	-1	-4	6%	34%	10µM*	-7
CC(=O)c1ccc(NC(=O)c2cc(CC(C)C)nc3ccccc23)cc1	-10	82*	?	?	?	48*
CCOc1ccc(-c2nc3c(c(SCC(=O)N4CCCCC4)n2)Cc2cc(C)ccc2O3)cc1	29	nt	nt	nt	nt	nt
COc1ccc(C)cc1NC(=O)CSc1nnc(-c2ccc(C)cc2)o1	123	24	nt	-8%	-17%	3
CC(=O)N1CCC(O)(c2cccc(C(F)(F)F)c2)CC1	-7	-19	-8%	-7%	2%	-4
O=C(Cn1c(=O)n(Cc2nc(-c3ccccc3)no2)c(=O)c2ccccc21)Nc1cccc(C(F)(F)F)c1	-7	nt	nt	nt	nt	nt
O=C(OCC(=O)N1CCN(c2ccccc2)CC1)c1cnc(Cl)c(Cl)c1	-29	-16	-6%	4%	nt	-10
Cc1nc2sc3c(c2c(=O)o1)CCCC3	8	23	22%	2.1µM*	12%	-4
O=C(CSc1nnnn1-c1cccnc1)Nc1ccccc1F	15	-3	33%	106%	12%	-2
O=C(/C=C/c1ccc(F)cc1)Nc1cc(S(=O)(=O)N2CCOCC2)ccc1N1CCOCC1	-8	nt	nt	nt	nt	nt
CCOC(=O)C1=C(C)NC(SCC(=O)Nc2nc(C)cs2)=C(C#N)C1c1cccs1 (stereo unspecified)	-40	24	2.1µM*	?	nt	12
